Screens deposited in PubChem BioAssay by National Center for Advancing Translational Sciences (NCATS).
Pol iota inh – qHTS for Inhibitors of Polymerase Iota; DNA polymerase iota (Homo sapiens), Q9UNA4; Pol iota fluorescent replication assay, 10 min; Potency, µM (highest dose often 115 µM), for inactives: top-dose activity, negative = inhibition, actives largely listed as inhibitors; 1% of 390,000 active; AID 588590, 2011; also: potency is read from the fitted curve at half-maximal effect
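Fluorescent replication assay read twice, at 0 min and 10 min after adding 50 nM (final) substrate. Enzyme (10 nM) and compounds were first incubated 15 min at room temperature; enzyme-free buffer wells were negative controls.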
Pol beta inh – qHTS Assay for Inhibitors of DNA Polymerase Beta; 1.3% of 340,000 active; Potency, µM (titrated, usually from 114 µM), without a hit: at the highest dose activity change, negative = inhibition, usual class: inhibitors; P06746; Pol beta primer extension/strand displacement, fluorescence kinetic; AID 485314, 2010; also: potency is read from the fitted curve at half-maximal effect; % is scaled to controls: 0 for no effect and ±100 for the full control effect
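Curves were derived by four-parameter Hill fits of normalized qHTS data. The kinetic fluorescent primer-extension read was taken at 0 and 10 min after 50 nM substrate, following a 15 min room-temperature preincubation of 10 nM enzyme with compounds.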
PI5P4K alpha inh – qHTS for Inhibitors of phosphatidylinositol 5-phosphate 4-kinase (PI5P4K). AID 652105, 2013. PI5P4Kalpha enzyme, ADP-Glo luminescence, 60 min; hits give low values. max response, %. 1.2% of 330,000 active. Phosphatidylinositol 5-phosphate 4-kinase type-2 alpha (Homo sapiens), P48426; active = max response of -50% or lower; inconclusive = between -30% and -50%; inactive = -30% or higher; also: value at the top dose of about 77 µM; % is scaled to controls: 0 for no effect and ±100 for the full control effect
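Enzyme plus substrate dispensed, test compounds pinned in, then ATP (5 microM final) added. After 60 min at RT, ADP-Glo reagent 1 for 45 min and reagent 2 for 30 min preceded luminescence imaging.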
Pol eta inh – qHTS for Inhibitors of Polymerase Eta | DNA polymerase eta (Homo sapiens), Q9Y253 | recombinant Pol eta, fluorescent DNA replication assay | Potency, µM (highest dose often 114 µM), for inactives: at the highest dose activity change, negative = inhibition, actives largely listed as inhibitors | 1.2% of 390,000 active; also: potency is read from the fitted curve at half-maximal effect; % is scaled to controls: 0 for no effect and ±100 for the full control effect
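Pol eta at 10 nM preincubated with compounds 15 min at room temperature; reaction started with fluorescent substrate (50 nM final) and read kinetically at 0 and 10 min.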
FEN1 inh – qHTS Assay for the Inhibitors of Human Flap endonuclease 1 (FEN1). P39748. Recombinant FEN1 flap cleavage, fluorescence, 15 min. Potency, µM (top dose mostly 114 µM), without a hit: top-dose activity change, negative = inhibition, most hits filed as inhibitors. 0.35% of 390,000 active. AID 588795, 2011; also: potency is read from the fitted curve at half-maximal effect; % is scaled to controls: 0 for no effect and ±100 for the full control effect; nearly all actives have a fitted effect of over 65% in size
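Steps: FEN1 (10 nM) dispensed; compound added by pin tool; 15 min at room temperature; substrate added to 50 nM final; reads at 0 min and 15 min; data normalized and fitted (four-parameter Hill).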
POLK inh – qHTS for Inhibitors of Polymerase Kappa | DNA polymerase kappa (Homo sapiens), Q9UBT6 | purified Pol kappa, fluorescent DNA synthesis assay, 10 min | Potency, µM (doses to about 107 µM), without a hit: top-dose activity, negative = inhibition, actives largely listed as inhibitors | 0.53% of 400,000 active; also: potency is read from the fitted curve at half-maximal effect; % is scaled to controls: 0 for no effect and ±100 for the full control effect
Target sequence (Q9UBT6 whole entry, looked up): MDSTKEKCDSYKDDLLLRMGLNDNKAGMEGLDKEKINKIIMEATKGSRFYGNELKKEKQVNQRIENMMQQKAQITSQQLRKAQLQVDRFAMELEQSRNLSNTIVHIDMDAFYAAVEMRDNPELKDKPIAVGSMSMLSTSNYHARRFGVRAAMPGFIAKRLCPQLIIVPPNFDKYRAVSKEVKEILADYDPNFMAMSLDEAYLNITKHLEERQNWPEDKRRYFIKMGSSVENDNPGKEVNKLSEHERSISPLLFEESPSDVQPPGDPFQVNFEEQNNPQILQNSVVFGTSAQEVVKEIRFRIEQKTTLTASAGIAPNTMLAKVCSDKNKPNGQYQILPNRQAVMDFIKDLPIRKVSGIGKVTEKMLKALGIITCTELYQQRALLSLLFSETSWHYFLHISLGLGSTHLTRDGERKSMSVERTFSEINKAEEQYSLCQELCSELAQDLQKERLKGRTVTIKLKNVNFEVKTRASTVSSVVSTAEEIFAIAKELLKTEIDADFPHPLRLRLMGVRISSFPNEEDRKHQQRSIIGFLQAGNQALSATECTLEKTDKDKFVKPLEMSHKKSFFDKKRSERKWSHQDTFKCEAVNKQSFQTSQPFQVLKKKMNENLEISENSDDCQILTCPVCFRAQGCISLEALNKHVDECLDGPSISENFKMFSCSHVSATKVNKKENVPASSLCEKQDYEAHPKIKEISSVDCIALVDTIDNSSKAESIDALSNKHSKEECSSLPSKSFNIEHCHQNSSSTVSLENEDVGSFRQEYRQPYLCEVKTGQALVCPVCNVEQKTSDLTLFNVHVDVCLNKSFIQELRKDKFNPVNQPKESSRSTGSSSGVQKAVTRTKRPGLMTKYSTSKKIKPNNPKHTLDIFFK
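Fluorescent qHTS in 1536-well format: enzyme (10 nM) and compound sat 15 min at room temperature before 50 nM substrate (final) was added. Signal taken at 0 and 10 min; no-enzyme buffer wells were negative controls.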
Numbers without * were called inactive; ? = inconclusive; . = no result given; ! = not active in a repeat; [ ] = remark or other dose. Hits are enriched below; roughly 2.8% of the tested compounds scored in any of these assays. Unless noted, calls follow the shape of the dose curve; as a rule, active = well fitted curve in the direction sought with a large enough effect; inconclusive = small, poorly fitted or top-dose-only effect, or another doubt; inactive = no such curve, though single readings can be large; an effect the other way counts as inactive or inconclusive.

SMILES	Pol iota inh	Pol beta inh	PI5P4K alpha inh	Pol eta inh	FEN1 inh	POLK inh
CCOC(=O)C1Nc2ccc(OC(F)(F)F)cc2C2C=CCC12 (centres undefined)	?	.	?	-9%	?	-17%
COc1ccc(-c2nc(S(=O)(=O)c3ccc(Cl)cc3)c(NCc3ccccc3)o2)cc1	15%	17%	.	.	4%	2%
CC1=CC(=O)C=CC1=Nc1ccc(N(C)C)cc1	.	.	-95*	.	.	.
COc1ccc2[nH]c3nc(SCC(=O)Nc4cccc(NC(C)=O)c4)nnc3c2c1	?	35µM*	-1	0%	8%	-20%
CC(=O)N1CCc2cc(CNC(=O)Nc3cc(Cl)ccc3C)ccc21	12%	28µM*	.	-10%	-4%	-4%[60.1 µM]
Nc1nc2ncc(C(=O)c3cc(F)ccc3O)cc2s1	16%	25%	-25	-17%	-4%	-1%
CC(=O)NC(c1ccccc1)c1nc(-c2cc3ccccc3o2)cs1 (centres undefined)	.	.	-1	.	.	.
Cc1nc2ccn(Cc3cccs3)c(=O)c2cc1C(=O)Nc1ccccc1	3%	-7%	.	-15%	11%	14%
COc1ccc(/C=C2/C(=O)N(c3nc4ccccc4s3)N=C2CSc2ccc(Cl)cc2)cc1	-16%	?	-72*	?	0%	-17%
Cc1ccccc1Cn1cnc2nc3c(cc2c1=O)CC(C)CC3 (centres undefined)	17%	3%	.	-18%	36%	-4%[60.1 µM]
COc1ccc(S(=O)(=O)N(Cc2ccccc2)c2ccccc2C(=O)Nc2ccccc2C(=O)NCc2ccco2)cc1	-5%	89µM*	13	-19%	-3%	-20%
Clc1ccc(N=c2ssnc2Cl)cc1	?	16%	.	-16%	0%	-4%
Cc1ccccc1/C=C1\Oc2ccccc2C1=O	-19%	.	25	-12%	-21%	7%
CN(CC(=O)Nc1ccc(F)c(F)c1F)C(=O)/C=C/c1ccco1	50µM*	.	-4	?	2%	-38%
O=[N+]([O-])c1cnc(Sc2ccncn2)c([N+](=O)[O-])c1	.	.	-74*	-15%	.	.
COc1ccccc1NC(=O)CSc1nc2sc(C)c(C)c2c(=O)n1C	-45%	45%	-2	-28%	-17%	-13%
Cc1n[nH]c2c([N+](=O)[O-])c(=O)[nH]c(=O)n12	-1%	.	-67*	-8%	-2%	-2%
COc1ccccc1/C=N/N1C(=O)c2cccc3cccc(c23)C1=O	44%	-2%	-6	-10%	-2%	-14%
COc1ccc(S(=O)(=O)Nc2ccccc2C(=O)NCc2ccco2)cc1	?	-14%	-20	-15%	-2%	-1%
COc1ccc(N2CCN(C(=O)NC3CCCCC3)CC2)cc1	89µM*	-2%	-8	?	-1%	-3%
NCC1CCC(N)C(O[C@@H]2C(O)[C@H](O[C@H]3OC(CO)C(O)C(N)C3O)[C@@H](N)C[C@H]2N)O1 (some centres undefined)	.	.	.	.	.	-3%[60.1 µM]
COc1cc(-c2nn3c(-c4ccco4)nnc3s2)cc(OC)c1OC	.	15%	.	.	.	.
O=C(COc1ccc2ccccc2c1)NNC(=O)Nc1ccccc1F	79µM*	35µM*	-11	?	3%	-11%
CC(=O)[C@]1(O)Cc2c(O)c3c(c(O)c2[C@@H](O[C@H]2C[C@H](N)[C@H](O)[C@H](C)O2)C1)C(=O)c1ccccc1C3=O	7.9µM*	14µM*	8	14µM*	.	27µM*
CCC(C)N=C1Sc2nc3ccc(C)cc3cc2CN1CCOC (centres undefined)	19%	4%	-53*	-17%	-13%	-10%
SMILES	Pol iota inh	Pol beta inh	PI5P4K alpha inh	Pol eta inh	FEN1 inh	POLK inh
Cc1ccn2c(=O)nc(SCC(=O)Nc3ccc4c(c3)OCO4)nc2c1	35µM*	.	?	?	-1%	-24%
Cn1c(NCc2ccccc2)nc2cc(-c3ccccc3)sc2c1=O	.	.	1	.	.	.
Cc1cc(/C=N/O)c(C)n1-c1ccccc1	4%	27%	0	-2%	9%	-10%
Cc1cc2sc3ccccc3c(=O)c2c(C)c1O	?	50µM*	2	-17%	-2%	-12%
COc1ccc(NC(=S)N2CCNC(=O)C2CC(=O)Nc2cccc(Cl)c2C)cc1 (centres undefined)	-2%	35%	5	-7%	-3%	-5%
COC(=O)c1ccc(OCC2c3cc(OC)c(OC)cc3CCN2C(=O)Cc2ccc(OC)cc2)cc1 (centres undefined)	-17%	?	.	-15%	2%	-5%[60.1 µM]
O=C(O)[C@H](Cc1c[nH]c2ccccc12)N1C(=O)C2=CCCC=C2C1=O	.	.	.	.	.	13%[60.1 µM]
COc1ccc2c(C)c(CC(=O)N3CCN(C(=O)C4COc5ccccc5O4)CC3)c(=O)oc2c1C (centres undefined)	-17%	-17%	-11	-7%	-4%	-3%
Cc1cccc(C)c1-n1cccc1/C=C1/C(=N)N2C(=NC1=O)SN=C2S(C)(=O)=O	65%	?	-22	79µM*	-4%	-7%
O=C(Nc1cccc(S(=O)(=O)NC2=NCCCCC2)c1)C1COc2ccccc2O1 (centres undefined)	?	13µM*	?	?	16%	-24%
Cc1ccc(Cn2c(=O)c3cccnc3n(CC(=O)Nc3cccc(C(F)(F)F)c3)c2=O)cc1	89µM*!	-125%	8	?	?	-30%
C/C(=N\N(Cc1ccccc1)c1ccccc1)c1cccnc1	41%	22%	6	-24%	-19%	-7%
COc1ccc2nc(SC)c(C#N)cc2c1	89µM*	29%	1	-1%	12%	15%
Cn1c(CCNC(=O)C2CCCCC2)nc2cc(NC(=O)c3cccs3)ccc21	89%	40µM*	-4	3%	-3%	1%
COC(=O)CSc1nc(SC)nc2c1sc1nc(-c3ccco3)c3c(c12)CC(C)(C)OC3	45%	.	-7	-6%	-9%	-8%
O=c1/c(=C/c2ccco2)sc2nc(-c3ccccc3Br)nn12	?	35µM*	?	16µM*	10%	79µM*
COc1ccc(NC(=O)CSc2nc(O)cc(=O)[nH]2)c(OC)c1	2%	-30%	-7	-8%	-1%	1%
COc1ccc(C2=Nn3c(nnc3-c3ccccc3F)SC2)cc1OC1CCCC1	-10%	.	.	-15%	?	50µM*
C=Nc1ccc(/C=C/c2ccnc3ccccc23)cc1	30%	.	.	.	-20%	-19%
CC(C)c1ccc(NC(=O)CCNC(=O)N2CC(=O)Nc3ccccc32)cc1	33%	3%	4	-7%	5%	8%
O=C(COC(=O)c1ccc([N+](=O)[O-])o1)Nc1ccc2c(c1)OC(F)(F)O2	.	.	0	-17%	.	.
